Measurements reported in PubChem BioAssay (NCI).
Compounds without any hit were thinned out: in the full panel of roughly 79,000, 15% have a hit. Activity calls are given as the source filed them. Cut-off read from the data, not from the text of the source: active = growth inhibition above about 70%; inactive = the rest.

Key:
[1] = NCI Yeast Anticancer Drug Screen. Data for the wt1 strain (AID 149);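 note: 0% = growth of vehicle-treated wt1 cultures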; details: S. cerevisiae wt1 strain (SPY 50644) growth inhibition, hits give high values
How it was run: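 Measured: growth of wt1 yeast under compound versus vehicle treatment, reported as inhibition.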

[2] = NCI Yeast Anticancer Drug Screen. Data for the rad50EPP+ strain (AID 151);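 note: 0% = growth of vehicle-treated control cultures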; details: S. cerevisiae rad50 mutant strain, hits give high values
How it was run: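 Exposing the rad50EPP+ strain to each compound, growth was compared with vehicle-only cultures to give inhibition.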

[3] = NCI Yeast Anticancer Drug Screen. Data for the mgt1 strain (AID 153); details: S. cerevisiae mgt1 mutant growth inhibition, hits give high values
How it was run: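 Genetically defined yeast (mgt1) treated with compound; inhibition of growth expressed against vehicle-treated controls.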

[4] = NCI Yeast Anticancer Drug Screen. Data for the rad50 strain (AID 155);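 note: 0% = growth of vehicle-only cultures of the same strain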; details: S. cerevisiae rad50 strain growth inhibition, hits give high values
How it was run: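 Growth of the mutant yeast was measured after compound exposure and referenced to vehicle-treated cultures.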

[5] = NCI Yeast Anticancer Drug Screen. Data for the mec2-1 strain (AID 157); details: S. cerevisiae mec2-1 strain, hits give high values
How it was run: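 Readout is yeast growth inhibition, normalised to vehicle-treated controls, in the mec2-1 strain exposed to compound.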

[6] = NCI Yeast Anticancer Drug Screen. Data for the rad14 strain (AID 159);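 note: 0% = growth of vehicle-treated control cultures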; details: S. cerevisiae rad14 strain growth inhibition, hits give high values
How it was run: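 Here, inhibition of yeast growth was measured after compound exposure, using a strain with a genetic defect in DNA damage repair and vehicle-treated cultures as the reference.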

[7] = NCI Yeast Anticancer Drug Screen. Data for the sgs1 mgt1 strain (AID 161);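 note: 0% = growth of cultures given vehicle only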; details: S. cerevisiae sgs1 mgt1 strain, hits give high values
How it was run: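 Percent growth inhibition was derived by comparing compound-exposed mutant yeast with vehicle-exposed cultures. The strain carries alterations in DNA damage repair.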

[8] = NCI Yeast Anticancer Drug Screen. Data for the CLN2oe strain (AID 163);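 note: 0% = growth of vehicle-only control cultures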; details: S. cerevisiae CLN2oe strain, hits give high values
How it was run: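 Values reflect how much compound exposure reduced yeast growth, referenced to vehicle-exposed cells. Assay organism is a strain with a defined genetic change affecting cell-cycle control.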

[9] = NCI Yeast Anticancer Drug Screen. Data for the cln2 rad14 strain (AID 165);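 note: 0% = growth equal to vehicle treated cultures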; details: S. cerevisiae cln2 rad14 strain, hits give high values
How it was run: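 Relative to vehicle controls, growth inhibition of compound-treated cln2 rad14 yeast was recorded.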

[10] = NCI Yeast Anticancer Drug Screen. Data for the bub3 strain (AID 167); details: S. cerevisiae bub3 mutant strain, hits give high values
How it was run: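 Whole-cell yeast assay. The mutant strain was incubated with compounds, and growth inhibition was determined by comparison with vehicle-treated cells.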

[11] = NCI Yeast Anticancer Drug Screen. Data for the wt2 strain (AID 169);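 note: 0% = growth of vehicle-treated yeast cultures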; details: S. cerevisiae wt2 strain growth inhibition, hits give high values
How it was run: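 Values express reduction in yeast growth under compound treatment, referenced to vehicle-treated cells.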

[12] = NCI Yeast Anticancer Drug Screen. Data for the mlh1 strain (AID 171);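 note: 0% = growth of vehicle-treated control cultures of the same strain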; details: S. cerevisiae mlh1 strain growth inhibition, hits give high values
How it was run: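 Steps: expose the defined-mutant yeast strain to compound; expose a parallel culture to vehicle; measure growth; express compound effect as inhibition relative to the vehicle culture.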

[13] = NCI Yeast Anticancer Drug Screen. Data for the sgs1 strain (AID 173);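 note: 0% = growth of vehicle-only control cultures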; details: S. cerevisiae sgs1 mutant, hits give high values
How it was run: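 Treat defined-mutant yeast with compound; measure growth; calculate inhibition relative to vehicle-treated cells.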

[14] = NCI Yeast Anticancer Drug Screen. Data for the mlh1 rad18 strain (AID 175); details: S. cerevisiae mlh1 rad18 strain growth inhibition, hits give high values
How it was run: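 Test agents were incubated with a yeast strain of defined genotype (DNA damage repair defect). Inhibition of growth was derived by comparison with vehicle-exposed cultures.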

[15] = NCI Yeast Anticancer Drug Screen. Data for the rad18 strain (AID 177); details: S. cerevisiae rad18 mutant growth inhibition, hits give high values
How it was run: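 A genetically defined yeast mutant impaired in DNA damage repair was treated with test compounds, then its growth was measured against cultures receiving vehicle alone.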

[16] = at 5.0 µM (retest, dose inferred, filed as 0.5)
[17] = at 50.0 µM (retest, dose inferred, filed as 5.0)

Measured: growth inhibition

COc1ccc(/C(=N/O)c2ccccc2C2=Nc3ccccc3C(NCc3ccccc3)O2)cc1C (stereo unspecified)
active: [1]; at 100.0 µM 89% | [2]; at 100.0 µM 82% | [3]; at 100.0 µM 97% | [4]; [17] 95% | [4]; at 50.0 µM 94.9% | [4]; at 100.0 µM 94% | [5]; at 50.0 µM 92.6% | [5]; at 100.0 µM 96% | [6]; at 100.0 µM 96% | [7]; [17] 85% | [7]; at 50.0 µM 95.8% | [8]; at 100.0 µM 94% | [9]; at 50.0 µM 83% | [10]; [17] 93% | [10]; at 50.0 µM 94.8% | [10]; at 100.0 µM 95% | [11]; at 100.0 µM 96% | [12]; at 100.0 µM 96% | [13]; at 100.0 µM 95% | [14]; [17] 93% | [14]; at 50.0 µM 94.2% | [15]; at 100.0 µM 94%
inactive: [1]; at 1.2 µM -1% | [1]; at 3.7 µM -2% | [1]; at 11.0 µM 1% | [1]; at 33.0 µM 17% | [2]; at 1.2 µM 3% | [2]; at 3.7 µM 1% | [2]; at 11.0 µM 15% | [2]; at 33.0 µM 49% | [3]; at 1.2 µM -2% | [3]; at 3.7 µM -3% | [3]; at 11.0 µM -1% | [3]; at 33.0 µM 31% | [4]; at 1.2 µM 1% | [4]; at 3.7 µM 3% | [4]; [16] 2% | [4]; at 11.0 µM 11% | [4]; at 33.0 µM 59% | [5]; at 1.2 µM -2% | [5]; at 3.7 µM 0% | [5]; [16] -4% | [5]; at 11.0 µM 1% | [5]; at 33.0 µM 37% | [5]; [17] 62% | [6]; at 1.2 µM 1% | [6]; at 3.7 µM 2% | [6]; at 11.0 µM 7% | [6]; at 33.0 µM 21% | [7]; [16] -3% | [8]; at 1.2 µM -2% | [8]; at 3.7 µM 2% | [8]; at 11.0 µM 1% | [8]; at 33.0 µM 4% | [9]; [16] 31% | [9]; [17] 51% | [10]; at 1.2 µM -1% | [10]; at 3.7 µM 2% | [10]; [16] 15% | [10]; at 11.0 µM 4% | [10]; at 33.0 µM 48% | [11]; at 1.2 µM -1% | [11]; at 3.7 µM -3% | [11]; at 11.0 µM 0% | [11]; at 33.0 µM 14% | [12]; at 1.2 µM -6% | [12]; at 3.7 µM -2% | [12]; at 11.0 µM 0% | [12]; at 33.0 µM 14% | [13]; at 1.2 µM -2% | [13]; at 3.7 µM -2% | [13]; at 11.0 µM 2% | [13]; at 33.0 µM 45% | [14]; [16] 2% | [15]; at 1.2 µM 0% | [15]; at 3.7 µM 0% | [15]; at 11.0 µM 11% | [15]; at 33.0 µM 67%

[Cl][Pt+2][Cl].[NH-]CC1(C[NH-])CCCCC1
inactive: [1]; at 1.2 µM -67% | [1]; at 3.7 µM -17% | [2]; at 1.2 µM -41% | [2]; at 3.7 µM -6% | [3]; at 1.2 µM -44% | [3]; at 3.7 µM 12% | [4]; at 1.2 µM -63% | [4]; at 3.7 µM -37% | [4]; [16] 26% | [5]; at 1.2 µM -67% | [5]; at 3.7 µM -19% | [5]; [16] 21% | [6]; at 1.2 µM -29% | [6]; at 3.7 µM 6% | [7]; [16] 53% | [8]; at 1.2 µM -5% | [8]; at 3.7 µM 14% | [8]; at 11.0 µM 62% | [9]; [16] 43% | [9]; at 50.0 µM 69.5% | [10]; at 1.2 µM -42% | [10]; at 3.7 µM 23% | [10]; [16] 45% | [11]; at 1.2 µM -23% | [11]; at 3.7 µM 28% | [12]; at 1.2 µM -68% | [12]; at 3.7 µM -2% | [13]; at 1.2 µM -14% | [13]; at 3.7 µM 11% | [14]; [16] 3% | [15]; at 1.2 µM -24% | [15]; at 3.7 µM -6%
active: [1]; at 11.0 µM 99% | [1]; at 33.0 µM 99% | [1]; at 100.0 µM 98% | [2]; at 11.0 µM 96% | [2]; at 33.0 µM 98% | [2]; at 100.0 µM 98% | [3]; at 11.0 µM 98% | [3]; at 33.0 µM 99% | [3]; at 100.0 µM 98% | [4]; at 11.0 µM 86% | [4]; at 33.0 µM 98% | [4]; [17] 100% | [4]; at 50.0 µM 91.1% | [4]; at 100.0 µM 98% | [5]; at 11.0 µM 98% | [5]; at 33.0 µM 99% | [5]; [17] 100% | [5]; at 50.0 µM 91.9% | [5]; at 100.0 µM 98% | [6]; at 11.0 µM 96% | [6]; at 33.0 µM 98% | [6]; at 100.0 µM 98% | [7]; [17] 100% | [7]; at 50.0 µM 92.7% | [8]; at 33.0 µM 98% | [8]; at 100.0 µM 98% | [9]; [17] 100% | [10]; at 11.0 µM 97% | [10]; at 33.0 µM 99% | [10]; [17] 100% | [10]; at 50.0 µM 91.7% | [10]; at 100.0 µM 98% | [11]; at 11.0 µM 90% | [11]; at 33.0 µM 99% | [11]; at 100.0 µM 99% | [12]; at 11.0 µM 97% | [12]; at 33.0 µM 98% | [12]; at 100.0 µM 97% | [13]; at 11.0 µM 83% | [13]; at 33.0 µM 98% | [13]; at 100.0 µM 97% | [14]; [17] 99% | [14]; at 50.0 µM 88.8% | [15]; at 11.0 µM 89% | [15]; at 33.0 µM 97% | [15]; at 100.0 µM 96%

Cc1ccc(Cl)c2c(=O)c3ccccc3[nH]c12
inactive: [1]; at 1.2 µM -1% | [1]; at 3.7 µM -3% | [1]; at 11.0 µM -2% | [1]; at 33.0 µM 0% | [1]; at 100.0 µM 5% | [2]; at 1.2 µM 4% | [2]; at 3.7 µM 2% | [2]; at 11.0 µM 12% | [2]; at 33.0 µM 24% | [2]; at 100.0 µM 58% | [3]; at 1.2 µM -2% | [3]; at 3.7 µM -1% | [3]; at 11.0 µM 0% | [3]; at 33.0 µM 0% | [3]; at 100.0 µM 7% | [4]; at 1.2 µM -9% | [4]; at 3.7 µM -44% | [4]; [16] 5% | [4]; at 11.0 µM 14% | [4]; at 33.0 µM 3% | [4]; at 100.0 µM 51% | [5]; at 1.2 µM -1% | [5]; at 3.7 µM -3% | [5]; [16] 4% | [5]; at 11.0 µM -2% | [5]; at 33.0 µM 1% | [5]; [17] 32% | [5]; at 50.0 µM 40%
active: [4]; [17] 71% | [4]; at 50.0 µM 84.1%
